Here are results for 27 molecules from PubChem BioAssay (NCATS).

A number with no mark means an inactive call. Inconclusive results are not listed. Active and inactive are the calls of the source. The call rests on the fitted dose curve; in most records, active means well fitted curve in the direction sought with a large enough effect; inconclusive means small, poorly fitted or top-dose-only effect, or another doubt; inactive means no such curve, though single readings can be large; an effect the other way counts as inactive or inconclusive.

In one test the target is Luciferin 4-monooxygenase (Photinus pyralis) (UniProt P08659). Description: Primary firefly luciferase (FLuc) qHTS assay for identification of artifact compounds. (AID 1845220). Further: nearly all actives have a fitted effect of over 60% in size. The conditions noted are these: purified firefly luciferase, luminescence, 5 min; series mostly up to 54.1 µM; activity change, negative = inhibition: at the top concentration. The procedure, abridged:
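Reaction readout was CCD-imaged luminescence, taken 5 min after adding 10 nM purified firefly enzyme to compound-treated wells holding 10 uM luciferin and ATP in pH 7.6 buffer.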
In general terms: In qHTS, concentration-response curves come from the screen itself.
`COc1ccc(C2(CNC(=O)[C@](C)(Cc3c[nH]c4ccccc34)NC(=O)Nc3ccc([N+](=O)[O-])cc3)CCCCC2)nc1`: the molecule was called inactive.
The same measure, in the same setting: then `CCN(CC)Cc1cccc(/C=C/c2nc3ccc(F)cc3c(=O)n2-c2ccccc2Cl)n1`, with “inactive”.
For `C=C(C(=O)O)C1CC2=C(C)C(=O)CC2C(C)CC1O` (stereo not given), the molecule was called inactive.

System in a further test: not listed separately
Description: Primary fluorescence-based thiol-reactive (MSTI) qHTS assay for identification of artifact compounds. (AID 1845221). Further: nearly all actives have a fitted effect of over 65% in size. Further: potency means the concentration at half of the fitted maximal effect.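 On activity change, negative = thiol reactive: thiol-reactive compounds lower the probe fluorescence signal.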 The conditions noted are these: MSTI thiol-reactivity probe, 1 h; series mostly up to 53.8 µM; activity change, negative = thiol reactive: at the top concentration. The procedure, abridged:
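MSTI probe at 4 uM final in 2% DMSO/PBS pH 7.4; compounds, 1 h at room temperature in dark. Fluorescence Ex/Em 525/598 nm, normalised to Acetyl-MSTI and MSTI, fitted to 4-parameter Hill.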
In the case of `Cc1c(C(=O)NCCCO)cnn1-c1nc(-c2cccc(C(F)(F)F)c2)cs1`, the “activity change, negative = thiol reactive” value (“activity change” for short) is 579%.
Consider `C[C@@H](O[C@H]1OCCN(Cc2n[nH]nc2CN(C)C)[C@H]1c1ccc(F)cc1)c1cc(C(F)(F)F)cc(C(F)(F)F)c1`, for which the “activity change” value is 24.3%.
Consider `CCC(=O)Nc1cccc(Oc2nc(Nc3ccc(N4CCN(C)CC4)cc3OC)ncc2Cl)c1`, for which the Potency is 1.89 µM (active).
Regarding `O=C(Nc1cccc(C(F)(F)F)c1)c1ccccc1NCc1ccncc1`, the “activity change” value was 223%.
Consider `COc1cc2nc(-c3cc(F)ccc3O)nc(N[C@@H]3CNC[C@H]3C(C)(C)O)c2cc1OC`, for which the “activity change” value is 95.1%.
Regarding `Cc1cc(CN)cc(C)c1NC(=O)c1ccc(-c2cc(Cl)ccc2Cl)o1`, the “activity change” value is 7.16%.
On to `CC1(C)SC2C(NC(=O)[C@H](NC(=O)N3CCNC3=O)c3ccccc3)C(=O)N2C1C(=O)O` (stereo not given in full), for which the “activity change” value was 69.7%.
Turning to `CCCCc1nc(C)c(CC(=S)N(C)C)c(=O)n1Cc1ccc(-c2ccccc2-c2nn[nH]n2)cc1`, the “activity change” value was 116%.
Turning to `CO[C@@H]1[C@@H](O[C@H]2O[C@@H](C)[C@H](O[C@@H]3C[C@](C)(O)[C@H](O)[C@@H](C)O3)[C@@H](N(C)C)[C@@H]2O)[C@@H](CC=O)C[C@@H](C)[C@@H](O[C@H]2CC[C@H](N(C)C)[C@H](C)O2)/C=C/C=C/C[C@@H](C)OC(=O)C[C@H]1O`, the “activity change” value is 21.6%.
For the molecule `CNc1cc(OC)c(C(=O)N[C@@H]2CCN(Cc3ccccc3)[C@@H]2C)cc1Cl`, the “activity change” value is 0.421%.
On the same count and under the same terms, then `CN([C@H]1c2cc(OCCCC(F)(F)F)ccc2OC(C)(C)[C@@H]1O)S(C)(=O)=O`, with 53.7%; and `CCOC(=O)CCC(=O)O[C@H]1[C@H](O[C@@H]2[C@@H](C)[C@H](O[C@H]3C[C@@](C)(OC)[C@@H](O)[C@H](C)O3)[C@@H](C)C(=O)O[C@H](CC)[C@@](C)(O)[C@H](O)[C@@H](C)C(=O)[C@H](C)CC2(C)O)O[C@H](C)C[C@@H]1N(C)C` (stereo not given in full), with 27.5%.
As for `COc1cc(-c2cc(-c3cccc(O)c3)cnc2N)cc(OC)c1OC`, the “activity change” value was 63.8%.
As for `CC(=O)Nc1ccc(C(=O)Nc2ccccc2N)cc1`, the “activity change” value was -13.8% [at 25.6 µM].
For the molecule `C[C@H](NC(=O)C(C)(C)Oc1ccc(C(F)(F)F)cn1)[C@@H](Cc1ccc(Cl)cc1)c1cccc(C#N)c1`, the “activity change” value is 170%.
Regarding `CN(C)CC(=O)Nc1ccc2[nH]c(=O)c3ccccc3c2c1`, the “activity change” value is -1.58%.
Same read-out and setting: then `CC(CCC1(O)OC2CC3C4CC=C5CC(O[C@@H]6O[C@H](CO)[C@@H](O[C@@H]7O[C@H](CO)[C@@H](O)[C@H](O)[C@H]7O)[C@H](O)[C@H]6O[C@@H]6O[C@@H](C)[C@H](O)[C@@H](O)[C@H]6O)CCC5(C)C4CCC3(C)C2C1C)CO[C@@H]1O[C@H](CO)[C@@H](O)[C@H](O)[C@H]1O` (stereo not given in full), with 204% [at 11.5 µM].
In the case of `C[C@@H](CN1CCC(n2c(=O)[nH]c3cc(Cl)ccc32)CC1)NC(=O)c1ccc2ccccc2c1`, the “activity change” value is -22.2%.
As to `CC(C)c1ccc(NC(=O)C(c2ccccc2)N(C)C(=O)Cc2c[nH]c3ccccc23)cc1` (stereo not given), the “activity change” value was 139%.
The same measure, in the same setting: then `CCCCC(=O)N(Cc1ccc(-c2ccccc2-c2nn[nH]n2)cc1)C(C(=O)O)C(C)C` (stereo not given), with -19.3%; and `CCCCc1nc(Cl)c(CO)n1Cc1ccc(-c2ccccc2-c2nnn[nH]2)cc1`, with 21.5%; and `COc1ccc2c(c1)CN(C(=O)CCN1CCC(Cc3ccccc3)CC1)CCS2`, with 19.5% [at 25.6 µM].
Consider `C=C1C(=O)O[C@@H]2[C@H]1[C@H](O)C[C@]1(C)[C@@H](O)CC=C(C)[C@@H]21`, for which the “activity change” value was 6.35%.
As to `CCNC(=O)[C@@H]1CCCN1C(=O)[C@H](CCCN=C(N)N)NC(=O)[C@H](CC(C)C)NC(=O)[C@@H](CC(C)C)NC(=O)[C@H](Cc1ccc(O)cc1)NC(=O)[C@H](CO)NC(=O)[C@H](Cc1c[nH]c2ccccc12)NC(=O)[C@H](Cc1cnc[nH]1)NC(=O)[C@@H]1CCC(=O)N1`, the “activity change” value is 114% [at 25.6 µM].
On to `COc1ccc(C2(CNC(=O)[C@](C)(Cc3c[nH]c4ccccc34)NC(=O)Nc3ccc([N+](=O)[O-])cc3)CCCCC2)nc1`, for which the “activity change” value is 96.3%.
Same read-out and setting: then `CCN(CC)Cc1cccc(/C=C/c2nc3ccc(F)cc3c(=O)n2-c2ccccc2Cl)n1`, with 29.7%.
Turning to `C=C(C(=O)O)C1CC2=C(C)C(=O)CC2C(C)CC1O` (stereo not given), the Potency is 26.7 µM (active).
